About 410 targets per protein were measured; listed, in parts, are those with the strongest signals and a random draw of the rest.
Experiments:
Assay in all cases: glycan array binding signal (z-score within array); higher = stronger binding
Details in all cases: glycan notation: IUPAC condensed, linker removed
[1] = target: Fuc(a1-2)Gal(b1-3)GlcNAc(b1-3)[Neu5Ac(a2-6)Gal(b1-4)GlcNAc(b1-6)]Gal(b1-4)Glc
Procedure, shortened: (§1)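 From the Consortium for Functional Glycomics database, 3228 arrays were curated, keeping only those whose protein sequence was available. Binding is given as a within-array Z-score averaged across arrays sharing a protein sequence and across linkers. Negative Z-scores can be read as non-binding.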

[2] = target: Fuc(a1-2)Gal(b1-4)GlcNAc(b1-2)Man
Procedure, shortened: as §1

[3] = target: Fuc(a1-2)Gal(b1-4)GlcNAc(b1-3)Gal(b1-4)GlcNAc
Procedure, shortened: as §1

[4] = target: Fuc(a1-2)Gal(b1-4)[Fuc(a1-3)]GlcNAc
Procedure, shortened: as §1

[5] = target: Fuc(a1-2)Gal6S(b1-3)GlcNAc
Procedure, shortened: as §1

[6] = target: Fuc(a1-2)Gal6S(b1-3)GlcNAc6S
Procedure, shortened: as §1

[7] = target: Fuc(a1-2)[Gal(a1-3)]Gal(b1-4)Glc
Procedure, shortened: as §1

[8] = target: Fuc(a1-2)[Gal(a1-3)]Gal(b1-4)GlcNAc(b1-3)[Fuc(a1-2)[Gal(a1-3)]Gal(b1-4)GlcNAc(b1-6)]GalNAc
Procedure, shortened: as §1

[9] = target: Fuc(a1-2)[GalNAc(a1-3)]Gal(b1-4)GlcNAc(b1-3)Gal(b1-4)GlcNAc
Procedure, shortened: as §1

[10] = target: Fuc(a1-2)[GalNAc(b1-3)]Gal
Procedure, shortened: as §1

[11] = target: Fuc(a1-3)[Gal(b1-4)]GlcNAc(b1-3)Gal(b1-3)[Fuc(a1-4)]GlcNAc
Procedure, shortened: as §1

[12] = target: Gal(b1-2)Gal
Procedure, shortened: as §1

[13] = target: Gal(b1-3)GalNAc(a1-3)[Fuc(a1-2)]Gal(b1-4)Glc
Procedure, shortened: as §1

[14] = target: Gal(b1-3)GlcNAc(b1-3)Gal(b1-4)GlcNAc(b1-3)Gal(b1-4)GlcNAc(b1-2)[Gal(b1-3)GlcNAc(b1-3)Gal(b1-4)GlcNAc(b1-3)Gal(b1-4)GlcNAc(b1-6)]Man(a1-6)[Gal(b1-3)GlcNAc(b1-3)Gal(b1-4)GlcNAc(b1-3)Gal(b1-4)GlcNAc(b1-2)Man(a1-3)]Man(b1-4)GlcNAc(b1-4)[Fuc(a1-6)]GlcNAc
Procedure, shortened: as §1

[15] = target: Gal(b1-3)GlcNAc(b1-3)Gal(b1-4)[Fuc(a1-3)]GlcNAc
Procedure, shortened: as §1

[16] = target: Gal(b1-3)[Fuc(a1-4)]GlcNAc(b1-3)Gal(b1-4)[Fuc(a1-3)]GlcNAc
Procedure, shortened: as §1

[17] = target: Gal(b1-4)Gal
Procedure, shortened: as §1

[18] = target: Gal(b1-4)GalNAc(b1-3)[Fuc(a1-2)]Gal(b1-4)GlcNAc
Procedure, shortened: as §1

[19] = target: Gal(b1-4)Glc
Procedure, shortened: as §1

[20] = target: Gal(b1-4)GlcNAc(b1-2)Man
Procedure, shortened: as §1

[21] = target: Gal(b1-4)GlcNAc(b1-2)Man(a1-3)[Gal(b1-4)GlcNAc(b1-2)Man(a1-6)][Gal(b1-4)GlcNAc(b1-4)]Man(b1-4)GlcNAc(b1-4)[Fuc(a1-6)]GlcNAc
Procedure, shortened: as §1

[22] = target: Gal(b1-4)GlcNAc(b1-2)Man(a1-3)[Man(a1-6)]Man(b1-4)GlcNAc(b1-4)GlcNAc
Procedure, shortened: as §1

[23] = target: Gal(b1-4)GlcNAc(b1-2)[Gal(b1-4)GlcNAc(b1-4)]Man(a1-3)[Gal(b1-4)GlcNAc(b1-2)Man(a1-6)]Man(b1-4)GlcNAc(b1-4)GlcNAc
Procedure, shortened: as §1

[24] = target: Gal(b1-4)GlcNAc(b1-2)[Gal(b1-4)GlcNAc(b1-4)]Man(a1-3)[GlcNAc(b1-4)][Gal(b1-4)GlcNAc(b1-2)[Gal(b1-4)GlcNAc(b1-6)]Man(a1-6)]Man(b1-4)GlcNAc(b1-4)GlcNAc
Procedure, shortened: as §1

[25] = target: Gal(b1-4)GlcNAc(b1-3)Gal(b1-4)GlcNAc(b1-2)Man(a1-3)[Gal(b1-4)GlcNAc(b1-3)Gal(b1-4)GlcNAc(b1-2)Man(a1-6)]Man(b1-4)GlcNAc(b1-4)[Fuc(a1-6)]GlcNAc
Procedure, shortened: as §1

[26] = target: Gal(b1-4)GlcNAc(b1-3)Gal(b1-4)GlcNAc(b1-2)[Gal(b1-4)GlcNAc(b1-3)Gal(b1-4)GlcNAc(b1-6)]Man(a1-6)[Gal(b1-4)GlcNAc(b1-3)Gal(b1-4)GlcNAc(b1-2)Man(a1-3)]Man(b1-4)GlcNAc(b1-4)GlcNAc
Procedure, shortened: as §1

[27] = target: Gal(b1-4)GlcNAc(b1-3)Gal(b1-4)GlcNAc(b1-3)Gal(b1-4)GlcNAc
Procedure, shortened: as §1

[28] = target: Gal(b1-4)GlcNAc(b1-6)GalNAc
Procedure, shortened: as §1

[29] = target: Gal6S(b1-4)GlcNAc6S
Procedure, shortened: as §1

[30] = target: GalNAc(b1-4)GlcNAc6S
Procedure, shortened: as §1

[31] = target: GlcNAc(b1-2)Man(a1-3)[GlcNAc(b1-2)Man(a1-6)]Man(b1-4)GlcNAc(b1-4)[Fuc(a1-6)]GlcNAc
Procedure, shortened: as §1

[32] = target: GlcNAc(b1-2)[GlcNAc(b1-6)]Man(a1-6)[GlcNAc(b1-2)Man(a1-3)]Man(b1-4)GlcNAc(b1-4)GlcNAc
Procedure, shortened: as §1

[33] = target: GlcNAc(b1-2)[GlcNAc(b1-6)]Man(a1-6)[GlcNAc(b1-2)Man(a1-3)]Man(b1-4)GlcNAc(b1-4)[Fuc(a1-6)]GlcNAc
Procedure, shortened: as §1

[34] = target: GlcNAc(b1-3)Gal(b1-4)GlcNAc(b1-3)Gal(b1-4)GlcNAc
Procedure, shortened: as §1

[35] = target: GlcNAc(b1-3)Gal(b1-4)GlcNAc(b1-3)Gal(b1-4)GlcNAc(b1-2)[GlcNAc(b1-3)Gal(b1-4)GlcNAc(b1-3)Gal(b1-4)GlcNAc(b1-6)]Man(a1-6)[GlcNAc(b1-3)Gal(b1-4)GlcNAc(b1-3)Gal(b1-4)GlcNAc(b1-2)Man(a1-3)]Man(b1-4)GlcNAc(b1-4)[Fuc(a1-6)]GlcNAc
Procedure, shortened: as §1

[36] = target: GlcNAc(b1-3)Gal(b1-4)GlcNAc(b1-3)Gal(b1-4)GlcNAc(b1-3)Gal(b1-4)GlcNAc(b1-2)Man(a1-3)[GlcNAc(b1-3)Gal(b1-4)GlcNAc(b1-3)Gal(b1-4)GlcNAc(b1-3)Gal(b1-4)GlcNAc(b1-2)Man(a1-6)]Man(b1-4)GlcNAc(b1-4)GlcNAc
Procedure, shortened: as §1

[37] = target: GlcNAc(b1-3)Gal(b1-4)GlcNAc(b1-6)[GlcNAc(b1-3)]Gal(b1-4)GlcNAc
Procedure, shortened: as §1

[38] = target: GlcNAc(b1-4)GlcNAc(b1-4)GlcNAc
Procedure, shortened: as §1

[39] = target: Man(a1-2)Man(a1-6)[Man(a1-3)]Man(a1-6)[Man(a1-2)Man(a1-2)Man(a1-3)]Man(b1-4)GlcNAc(b1-4)GlcNAc
Procedure, shortened: as §1

[40] = target: Man(a1-3)[Man(a1-6)]Man(a1-6)[Man(a1-2)Man(a1-3)]Man(b1-4)GlcNAc(b1-4)GlcNAc
Procedure, shortened: as §1

[41] = target: Man(b1-4)GlcNAc
Procedure, shortened: as §1

[42] = target: Neu5Ac(a2-3)Gal(b1-3)GlcNAc(b1-2)Man
Procedure, shortened: as §1

[43] = target: Neu5Ac(a2-3)Gal(b1-3)[Fuc(a1-4)]GlcNAc
Procedure, shortened: as §1

[44] = target: Neu5Ac(a2-3)Gal(b1-3)[Fuc(a1-4)]GlcNAc(b1-3)Gal(b1-4)[Fuc(a1-3)]GlcNAc
Procedure, shortened: as §1

[45] = target: Neu5Ac(a2-3)Gal(b1-4)GlcNAc(b1-3)Gal
Procedure, shortened: as §1

[46] = target: Neu5Ac(a2-3)Gal(b1-4)GlcNAc(b1-6)[Gal(b1-3)]GalNAc
Procedure, shortened: as §1

[47] = target: Neu5Ac(a2-6)Gal(b1-4)Glc
Procedure, shortened: as §1

[48] = target: Neu5Ac(a2-6)Gal(b1-4)GlcNAc(b1-2)Man(a1-3)[Man(a1-6)]Man(b1-4)GlcNAc(b1-4)GlcNAc
Procedure, shortened: as §1

[49] = target: Neu5Ac(a2-6)Gal(b1-4)GlcNAc(b1-2)Man(a1-6)[Gal(b1-4)GlcNAc(b1-2)Man(a1-3)]Man(b1-4)GlcNAc(b1-4)GlcNAc
Procedure, shortened: as §1

[50] = target: Neu5Ac(a2-6)Gal(b1-4)GlcNAc(b1-3)Gal(b1-4)GlcNAc
Procedure, shortened: as §1

[51] = target: Neu5Ac(a2-6)Gal(b1-4)GlcNAc(b1-3)Gal(b1-4)GlcNAc(b1-3)GalNAc
Procedure, shortened: as §1

[52] = target: Neu5Ac(a2-8)Neu5Ac(a2-3)Gal(b1-3)GalNAc(b1-4)[Neu5Ac(a2-3)]Gal(b1-4)Glc
Procedure, shortened: as §1

[53] = target: Neu5Ac9Ac(a2-3)Gal(b1-4)GlcNAc
Procedure, shortened: as §1

[54] = target: Neu5Gc(a2-3)Gal(b1-3)GlcNAc
Procedure, shortened: as §1

[55] = target: Neu5Gc(a2-3)Gal(b1-4)GlcNAc(b1-3)Gal(b1-4)GlcNAc(b1-2)Man(a1-3)[Neu5Gc(a2-3)Gal(b1-4)GlcNAc(b1-3)Gal(b1-4)GlcNAc(b1-2)Man(a1-6)]Man(b1-4)GlcNAc(b1-4)GlcNAc
Procedure, shortened: as §1

[56] = target: Neu5Gc(a2-3)Gal(b1-4)[Fuc(a1-3)]GlcNAc
Procedure, shortened: as §1

B1: Mermaid2 (Stilbonema majum) (protein)
chain: MGSSHHHHHHSSGLVPRGSHMAASGWLRSPQGTVVKLYRRSLSWSKADEFCKDVDGRLVVDRTADMHLFLIKNVLKEKKSRVWVGLRRTAPHSRTWIWSDGTRQNEDDLNTNLWLRDEPNDAAGEEECALFMYSPWEKAWGLNDYLCRGGCRSYQFICEKGIR
glycan array binding signal (z-score) [1]: 0.333
glycan array binding signal (z-score) [2]: 1.76
glycan array binding signal (z-score) [3]: -0.575
glycan array binding signal (z-score) [4]: 0.558
glycan array binding signal (z-score) [5]: -0.388
glycan array binding signal (z-score) [6]: 4.48
glycan array binding signal (z-score) [7]: -0.23
glycan array binding signal (z-score) [8]: -0.477
glycan array binding signal (z-score) [9]: -0.302
glycan array binding signal (z-score) [10]: -0.551
glycan array binding signal (z-score) [11]: -0.144
glycan array binding signal (z-score) [12]: -0.539
glycan array binding signal (z-score) [13]: 3.31
glycan array binding signal (z-score) [14]: 4.69
glycan array binding signal (z-score) [15]: -0.471
glycan array binding signal (z-score) [16]: -0.152
glycan array binding signal (z-score) [17]: 6.71
glycan array binding signal (z-score) [18]: 0.467
glycan array binding signal (z-score) [19]: -0.205
glycan array binding signal (z-score) [20]: 1.07
glycan array binding signal (z-score) [21]: -0.652
glycan array binding signal (z-score) [22]: 3.75
glycan array binding signal (z-score) [23]: 0.034
glycan array binding signal (z-score) [24]: -0.17
glycan array binding signal (z-score) [25]: -0.278
glycan array binding signal (z-score) [26]: 5.21
glycan array binding signal (z-score) [27]: 0.308
glycan array binding signal (z-score) [28]: -0.317
glycan array binding signal (z-score) [29]: -0.12
glycan array binding signal (z-score) [30]: 4.64
glycan array binding signal (z-score) [31]: 0.316
glycan array binding signal (z-score) [32]: -0.776
glycan array binding signal (z-score) [33]: -0.217
glycan array binding signal (z-score) [34]: -0.357
glycan array binding signal (z-score) [35]: 0.522
glycan array binding signal (z-score) [36]: -0.346
glycan array binding signal (z-score) [37]: -0.719
glycan array binding signal (z-score) [38]: 0.454
glycan array binding signal (z-score) [39]: -0.4
glycan array binding signal (z-score) [40]: 0.111
glycan array binding signal (z-score) [41]: 5.41
glycan array binding signal (z-score) [42]: -0.619
glycan array binding signal (z-score) [43]: -0.173
glycan array binding signal (z-score) [44]: 3.06
glycan array binding signal (z-score) [45]: -0.777
glycan array binding signal (z-score) [46]: 6.1
glycan array binding signal (z-score) [47]: -0.397
glycan array binding signal (z-score) [48]: -0.03
glycan array binding signal (z-score) [49]: -0.551
glycan array binding signal (z-score) [50]: -0.49
glycan array binding signal (z-score) [51]: -0.709
glycan array binding signal (z-score) [52]: -0.435
glycan array binding signal (z-score) [53]: -0.505
glycan array binding signal (z-score) [54]: -0.34
glycan array binding signal (z-score) [55]: -0.883
glycan array binding signal (z-score) [56]: 3.71
